Experimental data reported in the supplement of paper PMC4894684.
Counter-ions that a name gives are not always drawn. ± gives the standard deviation of the averaged measurements.

test system: Toxoplasma gondii RH (in HFF); assay: parasite growth relative to the screen mean (all compounds = 100%); higher = less inhibition of parasite growth; settings: 5 µM; 72 h; oxygen 21 %
Summary of the method: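 Library compounds (10 mM DMSO stocks) were pin-transferred to 5 µM final onto confluent human foreskin fibroblasts in 96-well plates, then infected within 2 h with RH β-Gal–GFP Toxoplasma (MOI 1:5) and grown 72 h at 21% O2. Parasite number came from a CPRG β-Gal assay against in-plate standard curves. Growth is expressed relative to the screen mean (all compounds = 100%), averaged over two screens. Uninfected host-cell viability was checked by CellTiter-Blue.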

`Nc1ncnc2c1ncn2[C@@H]1O[C@H](CO)C[C@H]1O` [Cordycepin] and `CCCCC#Cc1nc(NC)c2ncn([C@@H]3O[C@H](CO)[C@@H](O)[C@H]3O)c2n1` are within error of each other in parasite growth: 122 ± 20% for the first, 143 ± 8.2% for the second.

Going from `O=C(O)CCCc1ccccc1` [sodium 4-Phenylbutyrate] to `c1ccc(COCCCc2c[nH]cn2)cc1` [Proxyfan Oxalate], the parasite growth rises from 64.6 ± 3.4% to 112 ± 18%.

Going from `CC(C)SC(=N)N` [S-Isopropylisothiourea hydrobromide] to `N[C@@H](CS(=O)O)C(=O)O` [L-Cysteinesulfinic acid], the parasite growth falls from 97.1 ± 3.1% to 61 ± 6.7%.

First: COP(=O)(OC)OC(c1ccc(Cl)cc1)P(=O)(OC)OC (stereo not drawn)
Second: COc1cccc(NC(=O)/C=C/c2ccc(Cl)cc2)c1
The parasite growth of the first is lower: 79.4 ± 28% for the first, 136.1 ± 0.67% for the second.

First: Cc1c(OCC(F)(F)F)ccnc1C[S+]([O-])c1nc2ccccc2[nH]1 (stereo not drawn) [Lansoprazole]
Second: Oc1ccc(-c2c(-c3ccccc3)nn3c(C(F)(F)F)cc(C(F)(F)F)nc23)cc1
The parasite growth of the first is lower: 124 ± 9.3% for the first, 170 ± 8.6% for the second.

`COc1ccc2cccc(N3CCN(CCNC(=O)c4ccc(F)cc4)CC3)c2c1` and `COc1ccccc1N1CCN(CCCCN2C(=O)c3ccccc3C2=O)CC1` [NAN-190 hydrobromide] are within error of each other in parasite growth: 122 ± 20% for the first, 133 ± 11% for the second.

`CN/C(=N\CCSCc1nc[nH]c1C)NC#N` [Cimetidine] and `CN/C(=N\c1ccc(C2=NNC(=O)CC2C)cc1)NC#N` (stereo not drawn) [Siguazodan] are within error of each other in parasite growth: 118 ± 10% for the first, 130 ± 23% for the second.

`Cc1nn(C)c2nc(NNC(=O)Nc3cc(Cl)nc(Cl)c3)cc(C(C)C)c12` and `Cc1ccccc1N=Nc1ccc(NC(=O)c2ccnn2C)c(C)c1` are within error of each other in parasite growth: 97.4 ± 3% for the first, 82.7 ± 23% for the second.

`O=C(OCCN1CCCCC1)c1c[nH]c2ccccc12` and `O=C(c1ccc(F)cc1)C1CCN(CCCCc2ccccc2)CC1` [4-(4-Fluorobenzoyl)-1-(4-phenylbutyl)-piperidine oxalate] are within error of each other in parasite growth: 113 ± 7.7% for the first, 110 ± 7.6% for the second.

Compared with `Nc1c(S(=O)(=O)O)cc(Nc2cccc3ccccc23)c2c1C(=O)c1ccccc1C2=O`, `Cc1cc(F)c(Nc2ncnc3cc(OCc4ccccc4)ccc23)cc1O` is lower in parasite growth: 172 ± 11% for the first, 11.2 ± 13% for the second.

Compared with `CCCCCCNC(=O)Nc1ccc(S(=O)(=O)Nc2ccc(CCNC[C@H](O)COc3ccc(O)cc3)cc2)cc1`, `CCCOc1ccc(Br)cc1-c1cc(-c2ccc(Cl)cc2)[nH]c1-c1ccncc1` is lower in parasite growth: 170 ± 26% for the first, 37 ± 9% for the second.

Going from `Cn1ccc2cc(NC(=O)Nc3cccnc3)ccc21` to `O=S(=O)(c1cccc2cnccc12)N1CCCNCC1` [Fasudil hydrochloride], the parasite growth falls from 129 ± 6.5% to 90.6 ± 21%.

First: O=C(O)COCCN1CCN(C(c2ccccc2)c2ccc(Cl)cc2)CC1 (stereo not drawn) [Cetirizine dihydrochloride]
Second: Oc1c2ccccc2c2c3c(cccc13)N=N2
The parasite growth of the first is higher: 136 ± 34% for the first, 7.23 ± 4.4% for the second.

First: C1CCC(N=C(NC23CC4CC(CC(C4)C2)C3)N2CCOCC2)CC1
Second: CCCN(C/C=C/I)C1CCc2cccc(O)c2C1 (stereo not drawn) [8-Hydroxy-PIPAT oxalate]
The parasite growth of the first is lower: 100 ± 31% for the first, 190 ± 23% for the second.

Compared with `Cc1ccc(S(=O)(=O)/C=C/C#N)cc1`, `CCn1c(=O)[nH]c2ccccc21` is lower in parasite growth: 135 ± 27% for the first, 67.92 ± 0.3% for the second.

First: O=C(O)C1=CCNCC1 [Isoguvacine hydrochloride]
Second: N[C@H](C(=O)O)c1ccc(O)c(C(=O)O)c1 [(S)-3-Carboxy-4-hydroxyphenylglycine]
The parasite growth of the first is lower: 130 ± 9.5% for the first, 153 ± 9.2% for the second.

`COc1ccc2c(c1OC)C(=O)O[C@@H]2[C@H]1c2c(cc3c(c2OC)OCO3)CCN1C` [Noscapine hydrochloride] and `CC(C)(C)c1ccc(/C=C/C(=O)Nc2ccc3c(c2)OCCO3)cc1` are within error of each other in parasite growth: 129 ± 27% for the first, 133.4 ± 1% for the second.

Compared with `O/N=C/c1ccc(-c2ccc(O)c(F)c2)c(Cl)c1O`, `Nc1nc2c(ncn2COCCO)c(=O)[nH]1` [Acyclovir] is higher in parasite growth: < 0% for the first, 124 ± 28% for the second.

Compared with `CNC(=C[N+](=O)[O-])NCCSCc1ccc(CN(C)C)o1` [Ranitidine hydrochloride], `CC#CCOC(=O)c1c(C)nc2sc3c(c2c1N)CCC(O)C3` (stereo not drawn) is higher in parasite growth: 94.7 ± 18% for the first, 117.8 ± 0.28% for the second.
